Calls of active or inactive are those of the source.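 The calls were made as follows: active = primary screen hit whose fluorescence ratio, in both repeats, exceeds the weak agonist control mean by 3 SD; inactive = the rest.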
Test system: TRPC4 (transient receptor potential cation channel C4 beta), mouse
Experiment: positive allosteric modulators of mouse TRPC4, confirmation, cell-based, second round, Fluo-4, HEK293 TRPC4beta/mu-opioid, 1 µM (AID 2554)
Settings: DAMGO EC20, Fluo-4 calcium flux, at 1 µM; active compounds read high

outcome, inactive:
NC1=NC2(CCN(Cc3ccccc3)CC2)n2c(nc3ccccc32)N1
COc1ccc(CN2CCC(N(CCc3ccccc3)Cc3ccccc3)CC2)c(OC)c1
CCc1ccc(C(=O)c2cnc3ccc(OC)cc3c2N2CCN(CC)CC2)cc1
S=C(NCCc1cnc[nH]1)NC1CCCC1
O=C(NCc1ccccc1)C1=C[C@H](c2ccccc2)C[C@H](OCc2ccc(CO)cc2)O1
Cc1ccc(OCC(=O)N(C)CCc2ccccn2)cc1
CC(C)(C)C(=O)/C=c1\s/c(=C\c2ccc(-c3ccc([N+](=O)[O-])cc3)o2)c(=O)n1CC(=O)NC(N)=O
NC(=O)C1CCCN(CCc2ccccc2)C1 (centres undefined)
Cc1cc2nc3s/c(=C/c4ccc(-c5ccccc5C(=O)O)o4)c(=O)n3c2cc1C
COc1ccc(CNCc2cn(-c3cccc(F)c3)nc2-c2ccc(C)o2)cc1
CN(C)C(CNc1ccc(C(F)(F)F)cn1)c1ccccc1 (centres undefined)
CN(C)C(CNC(=O)c1cccc(S(=O)(=O)N(C)C)c1)c1ccccc1 (centres undefined)
CCCc1c(O)nc(SCCN(CC)CC)[nH]c1=O
CCC(=O)N1CCc2cc(Br)cc(S(=O)(=O)NCCCN(CC)Cc3ccccc3)c21
O=C(O)C1C2C=CC(C2)C1C(=O)N1CCN(C/C=C/c2ccccc2)CC1 (centres undefined)
COc1ccc(C)c(NC(=O)NCCc2cnc[nH]2)c1
OCCC1CN(Cc2ccccc2-c2ccco2)CCN1Cc1ccccc1 (centres undefined)
COc1ccc(CCN(C)C(=O)C2CCCN(C3CCN(Cc4ccccc4)CC3)C2)cc1OC (centres undefined)
CCOc1ccc(S(=O)(=O)Nc2cccc(C(=O)NCC(c3ccccc3)N(C)C)c2)cc1 (centres undefined)
Cc1cc(C)cc(NC(=S)N2CCN(c3ncc(C(F)(F)F)cc3Cl)CC2)c1
COc1ccc(C(CNC(=O)c2cccc(Br)c2)N2CCCC2)cc1 (centres undefined)
CC(C)n1cnc2c(N(C)c3ccccc3)nc(N(CCN(C)C)Cc3ccccc3)nc21
Cc1cccn2c(CNCCc3ccccn3)c(C(=O)N3CCOCC3)nc12
Cc1ccc(C)c(-n2cc(CNCCCn3cccn3)c(-c3ccccc3)n2)c1
Cc1csc2c(N3CCN(C(=O)Nc4ccc(OC(F)(F)F)cc4)CC3)ncnc12
CN(CCc1ccccn1)C(=S)Nc1cccc(S(=O)(=O)N(C)C)c1
Cc1ccc(NC(=S)NC2CC3CCC(C2)N3Cc2ccco2)c(C)c1 (centres undefined)
COc1cc2c(cc1OC)C(C)N(C(=O)C(NC(=O)c1ccccc1)C(C)C)CC2 (centres undefined)
O=C(NC1CC1)C1=C[C@H](c2csc3ccccc23)C[C@H](OCc2ccc(CO)cc2)O1
Clc1ccc2nc(N3CCNCC3)nc(-c3ccccc3)c2c1
COc1ccc(C(CNC(=O)/C=C/c2c(Cl)nc3ccccn23)N(C)C)cc1 (centres undefined)
CC(=O)n1cc([C@H]2C=C(C(=O)NCc3ccccc3)O[C@@H](OCc3ccc(CO)cc3)C2)c2ccccc21
CCCn1ncc(CN2CCC(n3nccc3NC(=O)CCc3ccccc3)CC2)c1C
CC(=O)NC(CC(=O)NCC(c1ccco1)N(C)C)c1ccccc1 (centres undefined)
COc1ccc(C(=O)NNC(=S)NC(=O)c2cccs2)cc1
COCCn1nnnc1C(c1cc2ccc(OC)cc2[nH]c1=O)N1CCN(C2CCCCC2)CC1 (centres undefined)
O=C(c1sc2ccccc2c1Cl)N(Cc1ccccc1)C1CCS(=O)(=O)C1 (centres undefined)
O=c1c(Cc2ccc(F)cc2)c(O)ccn1CCc1cnc[nH]1

potentiation, active:
Cc1ccc(Cn2c(SCCN3CCCCC3)nc3c2c(=O)n(C)c(=O)n3C)cc1 8%

Source: PubChem BioAssay
